Source: PubChem (National Center for Advancing Translational Sciences (NCATS))
RORgamma inh – blocks mouse ROR gamma transcriptional activity; Drosophila S2 Gal4-RORgamma UAS-luciferase reporter, 20 h; Potency, µM (series often up to 53.6 µM), hits mostly inhibitors; 5.4% of 310,000 active; AID 2551; note: nearly all actives have a fitted effect of over 60% in size
Target sequence (P51450 whole entry, looked up, the tested form may be a part): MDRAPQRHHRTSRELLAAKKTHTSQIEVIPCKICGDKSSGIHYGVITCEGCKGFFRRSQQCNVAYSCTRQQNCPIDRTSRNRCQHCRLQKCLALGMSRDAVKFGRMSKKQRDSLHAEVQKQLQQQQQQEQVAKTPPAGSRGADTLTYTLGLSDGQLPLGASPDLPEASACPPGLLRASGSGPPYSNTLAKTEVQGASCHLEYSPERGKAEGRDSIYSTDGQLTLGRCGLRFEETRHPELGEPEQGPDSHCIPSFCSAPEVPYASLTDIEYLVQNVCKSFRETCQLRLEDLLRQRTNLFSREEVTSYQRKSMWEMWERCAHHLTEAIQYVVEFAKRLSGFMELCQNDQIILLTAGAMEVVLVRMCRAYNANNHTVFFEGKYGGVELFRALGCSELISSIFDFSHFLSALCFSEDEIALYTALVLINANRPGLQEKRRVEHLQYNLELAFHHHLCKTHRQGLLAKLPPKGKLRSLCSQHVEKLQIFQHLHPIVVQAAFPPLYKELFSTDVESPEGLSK
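Luciferase reporter read in Schneider cells carrying Gal4-RORγ (mouse) and UAS-Photinus luciferase; cells given compound 1 h before 700 uM copper sulfate induction, then incubated 20 h at ambient temperature.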
Giardia kill – Giardia lamblia killing; Giardia lamblia trophozoite viability; activity change, % at 7.66 µM, hits read low; 0.15% of 340,000 active; AID 540267; in the data active = activity change below about -80%; inconclusive = between about -30% and that limit;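 note: parasites exposed to compound for two days anaerobically before the ATP read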
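Giardia lamblia trophozoites (100 cells/well) were incubated with compounds for 48 h at 37 deg C under anaerobic conditions. Viability was read as ATP content by one-step luminescence after 15-30 min at room temperature.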
p53 reactivation – re-activators of mutant p53; H1299 p53-A138V BP100-luciferase reporter, luminescence, 24 h; Potency, µM (top dose mostly 92.2 µM), actives largely listed as activators; 0.063% of 320,000 active; AID 504706; note: nearly all actives have a fitted effect of over 45% in size
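p53-null H1299 cells stably carrying temperature-sensitive p53-A138V and a BP100-luciferase reporter were pinned with compounds (4-point, 1:5 series) and held 24 hrs at 37 deg C. Luminescence was read 10 min after detection reagent.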
Gal4-VP16 FLuc – Gal4-VP16 reporter inhibition counter-screen | Drosophila S2 Gal4-VP16 UAS-luciferase, luminescence, 20 h | Potency, µM (doses to about 53.6 µM), most hits filed as inhibitors | 3.5% of 310,000 active;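 note: Gal4-VP16 expression switched on by copper sulfate through the metallothionein promoter; nearly all actives have a fitted effect of over 50% in size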
ELG1 repair inh – blocks ELG1-dependent DNA repair in HEK293T cells | 2.3% of 330,000 active | AID 504467 | Potency, µM (series often up to 46.1 µM), most hits filed as inhibitors | HEK293T ELG1-luciferase reporter, luminescence, 16 h; DNA damage induced by 5-fluorouridine; note: nearly all actives have a fitted effect of over 55% in size
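In this reporter screen, reduction of luminescence relative to DMSO vehicle indicated activity. Compounds and 5-fluorouridine were added together to 2,000 cells per well, incubated for 16 hr at 37 °C, then developed with ONE-Glo.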
BRCA1 expr act – BRCA1 expression activation; 1.1% of 380,000 active; Potency, µM (titrated, usually from 46.1 µM), actives largely listed as activators; MCF7-BRCA1-FFLuc reporter, luminescence, 48 h; response scale: scaled: vehicle 0%, 10 µM genistein 100%; AID 624202; note: nearly all actives have a fitted effect of over 80% in size
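Luminescence from a BRCA1-driven firefly luciferase in MCF7 cells was read after 48 h compound exposure at 37 C. Data normalized against DMSO and a 10microM genistein activation control, then curve-fitted across the titration.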
A number is an active result; - = inactive; ? = inconclusive; . = no result given; [ ] = remark or other dose. Most compounds without a hit are left out; they make up all but 7.6% or so of the library. Unless noted, calls come from the whole dose curve; as a rule, active = well fitted curve in the direction sought with a large enough effect; inconclusive = small, poorly fitted or top-dose-only effect, or another doubt; inactive = no such curve, though single readings can be large; an effect the other way counts as inactive or inconclusive.

SMILES	RORgamma inh	Giardia kill	p53 reactivation	Gal4-VP16 FLuc	ELG1 repair inh	BRCA1 expr act
COc1ccccc1NC(=O)C1CCN(c2ncnc3c2nc2n3CCCCC2)CC1	-	-	-	-	9.2µM	-
Cc1ccc(CN(C)C[C@@H]2OCc3cnnn3CCCC(=O)N([C@H](C)CO)C[C@H]2C)cc1	.	.	.	.	.	-
CC(C)C[C@H](CO)Nc1nc(Nc2cccc(Cl)c2)c2ncn(C(C)C)c2n1	-	-	?	-	-	-
COc1cccc(C(=O)CC(=O)C(=O)Nc2cc(OC)ccc2OC)c1	11µM	-	-	?	?	-
CN(C)/C=C/C(=O)c1ccc2noc(-c3ccccc3)c2c1	-	-	-	-	23.1µM	-
CCCN(C(=O)CCNC(=O)c1ccc(Cl)cc1)c1c(N)n(Cc2ccccc2)c(=O)[nH]c1=O	.	-	-	.	-	-
O=C(N/N=C/c1ccc([N+](=O)[O-])o1)c1ccc(O)cc1	11.2µM	-	-	12.6µM	-	-
CCN(CC(=O)NC(C)C)Cc1nc2c(Br)cc(Br)cc2c(=O)[nH]1	2.2µM	-	-	7.1µM	-	-
O=[N+]([O-])c1cccc(-c2ccc(/C=N/NC(=S)Nc3ccccc3)o2)c1	0.089µM	-	-	2.5µM	-	-
Cc1ccc(C)c(N2CCN(C(=O)c3ccc(Cn4c(=S)[nH]c5ccc(N6CCOCC6)cc5c4=O)cc3)CC2)c1	2.8µM	-	-	-	-	-
Cc1cccc(N2CCN(C(=O)CSc3ccc4c(c3)OCCO4)CC2)c1C	.	-	-	.	11µM	-
O=C(NC1CCCCC1)c1cc(-c2ccc(O)cc2)on1	-	-	?	-	?	?
CCOC(=O)c1c(N2C(=O)C=CC2=O)sc(C)c1C	4.47µM	-	-	-[0.365 µM]	?	-
Cc1csc(NC(=O)c2ccccc2)n1	-	-	-	-	?	3.2µM
O=C(Nc1ccc(Cl)c(-c2nc3ccccc3[nH]2)c1)c1ccc2c(c1)OCO2	?	-	-	-	21µM	-
Cc1ccccc1C(=O)NC(=S)NCCC1=CCCCC1	4µM	-	-	16µM	-	-
COc1ccc(OCc2cc(C(=O)NC(C)Cc3cnccn3)no2)c(Cl)c1 (configuration not stated)	-	-	?	?	?	11.2µM
CC(=O)OCCCNc1cc(Sc2nc3ccccc3s2)c2nonc2c1[N+](=O)[O-]	3.5µM	-	-	5µM	-	-
CCN(CC(=O)Nc1cc(C)c(Cl)cc1OC)CC(=O)NC1CCS(=O)(=O)C1 (configuration not stated)	-	-	-	-	-	-
Cc1ccc(NC(=S)c2ccncc2)cc1	-	-	-	-	-	-
CCc1ccc(/C=C2\SC(=S)N(CCCC(=O)Nc3nccs3)C2=O)cc1	0.56µM	-	-	-	-	-
O=C(NCc1ccco1)c1ccc(NC(=O)C2COc3ccccc3O2)cc1 (configuration not stated)	-	-	-	-	?	-
COc1ccc(-c2nc3ccc(C)cn3c2Cc2cccc(F)c2)cc1OC	.	.	.	.	.	-
CC(C)c1ccc(/C=C2\SC(=S)N(CCC(=O)N3CCCCC3CCO)C2=O)cc1 (configuration not stated)	10µM	-	-	?	?	-
O=c1[nH]c2ccc(S(=O)(=O)N3CCN(C4CCCCC4)CC3)cc2[nH]c1=O	-	-	-	-	-	-
SMILES	RORgamma inh	Giardia kill	p53 reactivation	Gal4-VP16 FLuc	ELG1 repair inh	BRCA1 expr act
COc1cccc(CN(C)C(=O)c2ccc(OCC(=O)N3CCOCC3)c(OC)c2)c1	.	-	-	.	-	-
S=c1[nH]nc(-c2ccco2)n1/N=C/C=C/c1ccccc1	2.5µM	-	-	?	-	-
Cc1cc(NC(=O)c2ccc(S(=O)(=O)N3CCc4ccccc43)cc2)no1	11µM	-	-	?	?	-
OCCNc1nc(-c2ccccc2)c2cc(Br)ccc2n1	?	-	-	-	-	-
CC1CCCN(S(=O)(=O)c2ccc(Cl)s2)C1 (configuration not stated)	-	-	-	-	-	-
Cc1ccccc1NC(=S)NCc1ccc2c(c1)OCO2	2.5µM	-	-	10µM	-	-
CCOc1ccc(C(=O)NC(=S)Nc2ccc(NC(=O)CC)cc2)cc1[N+](=O)[O-]	-	-	-	-	-	-
Cn1cccc1/C=N/NC(N)=S	6.3µM	-	-	?	-	-
CCOC(=O)C1(C)CCN1C(=O)c1ccc(Cl)cc1Cl (configuration not stated)	.	.	.	.	.	-
NC(=S)n1[nH]c(-c2ccc([N+](=O)[O-])cc2)c(N=Nc2ccc(O)cc2)c1=O	-	-	-	-	-	-
O=C(Nc1ccccc1)Nc1nnc(-c2ccccc2)o1	-	-	-	-	-	-
CCOC(=O)C1=C(N)OC2=C(C(=O)CC(C)(C)C2)C1c1cc(CSc2nnnn2C)cs1 (configuration not stated)	-	-	-	-	-	-
O=C(NCCc1ccccn1)c1cc(-c2cccc3ccccc23)nc2ccccc12	?	-	-	?	23µM	-
COc1ccccc1NC(=S)N(C(C)C)C(C)c1ccccn1 (configuration not stated)	12.6µM	-	-	-[10 µM]	-	-
O=C(NNC(=O)c1ccccc1OCc1ccc(F)cc1)c1ccncc1	.	-	-	.	-	-
CCn1cc(C(=O)NCCCOC(C)C)c(=O)c2cc(S(=O)(=O)N3CCC(C)CC3)ccc21	-	-	-	-	-	-
CC(O)(c1ccc(F)c(F)c1)c1nc(-c2cc3ccccc3o2)cs1 (configuration not stated)	.	.	.	.	.	-
Cc1cccc(COc2ccccc2C(=O)OCC(=O)N(C)c2c(N)n(Cc3ccccc3)c(=O)[nH]c2=O)c1	-	-	-	-	21µM	-
COc1ccc(C(=O)c2ccc(OC)c(OC)c2)cc1OC	-	-	-	-	-	-
O=C(/C=C/c1ccco1)NC(=S)Nc1ccc(C(=O)O)cc1	-	-	-	-	?	-
Cc1ccc(C)c(NC(=S)NCCc2c[nH]c3ccccc23)c1	1.3µM	-	-	11µM	-	-
CSCc1ccc(C(=O)Nc2cccc(C)c2C)cc1	-	-	?	-	?	11µM
Cc1ccc(SCC(=O)NC2CCS(=O)(=O)C2)cc1C (configuration not stated)	.	-	-	.	-	-
Cc1ccc(CN2CCCC(CO)(Cc3ccccc3C)C2)s1 (configuration not stated)	-	-	-	-	-	-
O=C(NCc1ccccn1)Nc1ccc(Cl)cc1Cl	-	-	?	-	?	7.9µM
Cc1csc(=O)n1CCC(=O)OCC(=O)Nc1ccc(S(N)(=O)=O)cc1	.	-	-	.	?	-
O=C(N/N=C/c1ccc(Br)s1)c1ccccc1[N+](=O)[O-]	2.5µM	-	-	6.3µM	-	-
O=[N+]([O-])c1cccc(/C=N\N=C2c3ccccc3-c3ccccc32)c1O	10µM	-	-	20µM	-	-
C/C(=N\NC(=O)C(C)Oc1ccc([N+](=O)[O-])cc1)c1ccccn1 (configuration not stated)	1.1µM	-	-	2.2µM	?	-
OCC[C@@H]1C[C@@H](O)[C@H](O)[C@]2(Cc3ccccc3O2)O1	-	-	.	-	-	-
